Data reported in PubChem BioAssay AID743445 (Broad Institute, 2014).
In all, about 310,000 compounds went through this assay and about 1,700 (0.55%) were called active. Many of the other results were omitted from the sample, so actives are more common in it than they were. Unmarked numbers belong to inactive results. No stated cut-off is given here; in the data, active means inhibition above about 50%; inactive means the rest.

target: Histone-lysine N-methyltransferase NSD2 (Homo sapiens) (UniProt O96028); experiment: NSD2 histone methyltransferase inhibitors, primary screen, biochemical, AlphaScreen, single concentration, set 2 (AID 743445); settings: NSD2 peptide methylation, 120 min, at 12.5 µM, hits give high values
Sequence (O96028 whole entry, looked up): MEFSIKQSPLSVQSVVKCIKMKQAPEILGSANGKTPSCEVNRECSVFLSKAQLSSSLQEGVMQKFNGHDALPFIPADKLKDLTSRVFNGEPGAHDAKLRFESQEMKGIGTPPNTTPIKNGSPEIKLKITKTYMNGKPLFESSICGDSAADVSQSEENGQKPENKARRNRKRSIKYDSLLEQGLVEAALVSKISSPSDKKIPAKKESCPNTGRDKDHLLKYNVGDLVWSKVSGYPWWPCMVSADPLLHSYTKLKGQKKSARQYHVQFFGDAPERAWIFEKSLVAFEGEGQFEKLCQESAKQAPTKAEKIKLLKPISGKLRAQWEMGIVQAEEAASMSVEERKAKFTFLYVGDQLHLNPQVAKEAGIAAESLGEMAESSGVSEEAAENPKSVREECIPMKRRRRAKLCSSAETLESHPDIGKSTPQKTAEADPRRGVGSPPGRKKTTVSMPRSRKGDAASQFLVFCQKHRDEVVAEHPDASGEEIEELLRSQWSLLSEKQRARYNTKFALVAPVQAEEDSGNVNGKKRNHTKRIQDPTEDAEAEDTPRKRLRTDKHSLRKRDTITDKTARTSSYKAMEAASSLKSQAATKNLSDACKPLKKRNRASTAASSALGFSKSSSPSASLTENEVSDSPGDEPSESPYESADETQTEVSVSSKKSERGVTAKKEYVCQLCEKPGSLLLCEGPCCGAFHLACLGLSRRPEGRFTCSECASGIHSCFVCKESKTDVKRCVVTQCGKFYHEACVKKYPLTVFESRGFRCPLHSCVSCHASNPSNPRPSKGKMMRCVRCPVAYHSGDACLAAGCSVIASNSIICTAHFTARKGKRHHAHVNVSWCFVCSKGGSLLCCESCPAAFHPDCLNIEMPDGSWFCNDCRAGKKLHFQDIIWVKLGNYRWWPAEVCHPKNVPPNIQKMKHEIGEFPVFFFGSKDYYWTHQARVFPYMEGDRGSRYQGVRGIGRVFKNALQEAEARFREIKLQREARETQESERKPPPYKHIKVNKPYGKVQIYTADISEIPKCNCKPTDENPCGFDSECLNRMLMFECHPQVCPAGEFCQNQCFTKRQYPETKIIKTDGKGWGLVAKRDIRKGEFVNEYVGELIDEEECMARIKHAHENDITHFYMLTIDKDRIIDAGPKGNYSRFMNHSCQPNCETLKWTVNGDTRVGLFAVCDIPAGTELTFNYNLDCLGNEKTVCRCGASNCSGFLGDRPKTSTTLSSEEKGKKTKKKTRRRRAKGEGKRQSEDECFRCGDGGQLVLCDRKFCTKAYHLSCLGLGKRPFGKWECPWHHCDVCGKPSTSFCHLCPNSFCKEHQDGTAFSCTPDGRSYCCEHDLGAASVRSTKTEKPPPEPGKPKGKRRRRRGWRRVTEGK

Compound | inhibition
O=C(NCc1cccnc1)c1cc(C2CCCN(C(=O)CCCc3ccccc3)C2)on1 (stereo unspecified) | -1.28%
Cc1cc(=O)[nH]c(N/N=C/c2c(C)nn(-c3ccccc3Cl)c2Cl)n1 | 69.3% (active)
COc1cccc(-c2ccc3c(c2)N(Cc2ccccc2OC)C(=O)C(C)S3)c1 (stereo unspecified) | -0.375%
COc1ccc(NC(=O)C2Cc3c(-c4ccc(Cl)cc4)ccnc3O2)cc1 (stereo unspecified) | 54.6% (active)
CC(=O)NC(c1ccccc1)c1nc(-c2cccc(C(C)C)c2)cs1 (stereo unspecified) | 3.74%
OC(c1ccccc1)c1nc(-c2cnc3ccccc3c2)cs1 (stereo unspecified) | 2.58%
O=C(Cc1cccs1)Nc1nnc(SCc2ccc(F)cc2)s1 | 0.676%
O=C(CNC(=O)C1COc2ccccc2O1)N/N=C/c1cc(Br)c(O)c(Br)c1 (stereo unspecified) | 26.9%
CC(=O)Nc1ccc(S(=O)(=O)N2CCSCC2)cc1 | -0.875%
CCOC(=O)c1nnn(-c2nc(OC)nc(N(C)C)n2)c1-c1ccccc1 | -2.39%
COc1cccc(CNC(=O)C2CCCN(c3nc4ccccc4o3)C2)c1OC (stereo unspecified) | 0.947%
Oc1ccc(CNc2ccccc2O)cc1 | 85.7% (active)
COc1cc(NC(=O)COC(=O)c2ccc([N+](=O)[O-])s2)cc(OC)c1OC | 72.8% (active)
CN(CCOc1ccccc1)Cc1nc2cc(Cl)ccc2c(=O)[nH]1 | -1.91%
COc1ccc(CNC(=O)c2nnn(CC(=O)Nc3cc(C)cc(C)c3)c2N)cc1 | 0.097%
COc1ccc(/C=N/Nc2cc(N3CCOCC3)nc(C)n2)c(OC)c1 | 7.29%
CCOc1cc2ccccc2cc1C(=O)Nc1ccccn1 | -0.208%
Cc1sc2ncnc(SCC(=O)Nc3ccc(CN4CCCC4)cc3)c2c1C | 56.5% (active)
Cc1ccc(-n2c(SCC(=O)Nc3ccc(S(=O)(=O)Nc4nccs4)cc3)nnc2-c2ccncc2)cc1 | 6.51%
C=CCc1cccc2cc(C(=O)NC3CCCC3)c(=O)oc12 | -2.76%
COc1ccc(-n2c(COc3ccccc3)nnc2SCC(=O)Nc2ccc3c(c2)OCO3)cc1 | -0.703%
Oc1ccc2ccccc2c1N=Nc1nccs1 | 34.1%
CCOc1ccc(Oc2c(Cl)cnn(-c3ccc(C)cc3)c2=O)cc1 | -2.84%

Compound | inhibition
CCOC(=O)N1CCN(CCC(=O)Nc2ccccc2)CC1 | -3.41%
Cc1ccccc1NC(=O)Cn1nnc(-c2ccccc2F)n1 | -1.41%
COc1ccccc1-c1cc(NC(C)=O)c2ncc(-c3ccc(F)cc3)n2c1 | -0.432%
COc1ccc(-c2cc(-c3nnc(SCC(=O)Nc4cccc5ccccc45)n3N)[nH]n2)cc1 | -2.83%
Cc1cccc(NC(=O)CSCC(=O)Nc2nnc(C3CC3)s2)c1 | 1.4%
CN(C)CCNC(=O)c1ccc(-c2cn3c(-c4ccc(Oc5ccccc5)cc4)cnc3cn2)cc1 | 1.51%
Nn1c(SCC(=O)Nc2cccc3ccccc23)nnc1-c1cc(-c2ccc(F)cc2)n[nH]1 | 8.09%
COc1ccc(CSc2nnc(SCC(=O)Nc3ccccc3C(F)(F)F)s2)cc1 | 0.831%
N#Cc1ccc(CSc2ncccn2)cc1 | 67.5% (active)
COc1ccc(-n2c(SCC(=O)Nc3ccc4cn[nH]c4c3)nnc2-c2cccnc2)cc1 | 10.9%
CCOC(=O)c1csc(NC(=O)C2CCCN(S(=O)(=O)c3ccc(Cl)s3)C2)n1 (stereo unspecified) | 2.06%
CCN(CC)S(=O)(=O)c1ccc(N2CCN(C)CC2)c(NC(=O)Nc2ccccc2F)c1 | 78.4% (active)
CC1(Oc2ccc(Cl)cc2)CCN(Cc2csc3ccccc23)C1 (stereo unspecified) | -2.85%
Cc1ccccc1S(=O)(=O)NC(=O)C1(C)CCN1C(=O)C1(c2ccccc2)CCCC1 (stereo unspecified) | -0.963%
CN(CCc1ccccc1)C(=O)Cn1nc(-c2ccccc2)ccc1=O | 4.36%
COC(CNC(=O)[C@H](Cc1ccccc1)NC1(C(=O)NC2CCCCC2)CCCCC1)OC | -1.53%
O=c1[nH]c(CN2CCOCC2)nc2scc(-c3ccccc3)c12 | -2.17%
CCNC(=O)C1(C)CCCN(C(=O)c2ccc3ccccc3n2)C1 (stereo unspecified) | 104% (active)
COc1ccc(CCNC(=O)CSc2nc3c([nH]2)c(=O)n(C)c(=O)n3C)cc1 | -8.19%
Nn1c(SCC(=O)Nc2ccc(S(N)(=O)=O)cc2)nnc1-c1n[nH]c2c1CCC2 | -3.92%
COc1ccccc1/C=C1\SC(=O)N(CCC(=O)N(C)C2CCS(=O)(=O)C2)C1=O (stereo unspecified) | 2.59%
Cc1ccc(S(=O)(=O)N[C@H](CO)C(C)C)cc1 | -1.39%
COCCNC(=O)Nc1ccc2nc(-c3ccco3)c(-c3ccco3)nc2c1 | 104% (active)
